High-throughput results deposited in PubChem by several laboratories.
Dyrk1A ADPGlo – inhibitors of rat Dyrk1A kinase; Q63470; ADP-Glo luminescence, NFATc1 peptide; inhibition, % at 12.5 µM; hit rate 0.43% among 310,000; AID 504441; in the data active = inhibition above about 50%;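 also: plate controls were vehicle with enzyme for no effect and no enzyme for full effect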
dFosB act-1 – mouse delta FosB homodimer activation | P13346 | activation, % at 25 µM | hit rate 0.99% among 340,000 | purified delta FosB, TAMRA-CDK5 oligo fluorescence polarization; percent of positive-control signal above neutral wells;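 active = mean activation above about 17%, with every replicate also reaching it, limit read from the data, passing the limit was not always enough; inconclusive = only one of the two conditions met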
Bfl-1 A1 inh – inhibitors of the anti-apoptotic protein A1, read as caspase activation | hit rate 0.066% among 330,000 | MEF A1-2A-BIM cells, Caspase-Glo 3/7 luminescence, 3 h; percent of clofoctol response, vehicle zero | AID 2462 | caspase activation, % (concentration not given with the values);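 active = over half of replicate activation scores above 10%, or exactly half above 10 with the replicate mean above 10; inconclusive = replicate mean below 10 yet half the replicates above 10; inactive = over half of replicates below 10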
B2AR ag – activates human beta-2 adrenergic receptor causing internalization; AID 504454; Am2.2-beta2AR cells, FAP receptor internalization, flow cytometry; hit rate 0.43% among 340,000; response, % (no concentration beside the values); P07550;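 active = response above a set limit, near 3 SD of response in nonfluorescent compounds, cut at about 42% in these data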
Target sequence (P07550 whole entry, looked up): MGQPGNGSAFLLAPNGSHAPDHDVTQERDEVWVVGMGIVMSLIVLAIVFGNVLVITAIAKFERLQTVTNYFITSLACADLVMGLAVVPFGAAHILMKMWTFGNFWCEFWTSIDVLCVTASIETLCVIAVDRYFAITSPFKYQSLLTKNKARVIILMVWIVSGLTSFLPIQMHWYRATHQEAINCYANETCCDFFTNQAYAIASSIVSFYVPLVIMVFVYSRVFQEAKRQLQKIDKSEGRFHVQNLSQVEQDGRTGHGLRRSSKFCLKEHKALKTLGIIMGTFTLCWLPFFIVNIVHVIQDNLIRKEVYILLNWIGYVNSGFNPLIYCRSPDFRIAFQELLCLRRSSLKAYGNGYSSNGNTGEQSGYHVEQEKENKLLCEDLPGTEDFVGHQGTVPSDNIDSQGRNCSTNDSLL
dFosB act-2 – enhances mouse delta FosB homodimer binding to DNA; shares compounds with dFosB act-1; purified delta FosB, TAMRA-CDK5 oligo fluorescence polarization; normalised: neutral wells 0, positive control 100; activation, % at 24.9 µM; 2,400 tested, under 10 active;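 active = highest replicate activation at or above 34% and every replicate reaching that threshold; inconclusive = meets only one of the two criteria; inactive = meets neither criterion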;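 also: higher polarization means more probe DNA bound by delta FosB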
Numbers without * were called inactive; ? = inconclusive; · = no result shown. Compounds with a hit are over-represented: about 1.6% of the library has one in this group of screens.

SMILES | Dyrk1A ADPGlo | dFosB act-1 | Bfl-1 A1 inh | B2AR ag | dFosB act-2
C=CCn1c(C)cc(-c2csc(NC(=O)C3CCN(c4ncnc5sc(C)c(C)c45)CC3)n2)c1C | · | 30.1* | · | 7.8 | 0.2
NC(=O)c1nsc(C(=O)N(c2ccccc2)C(C(=O)NCc2ccc(F)cc2)c2ccc(O)cc2)c1N (stereo not drawn) | 2.5 | 44.1* | -1.5 | 16.9 | 2.5
O=C(NCc1ccc(F)cc1)C1CCCN(c2nc3ccsc3c(=O)s2)C1 (stereo not drawn) | 15.7 | 74.6* | 0.1 | -9.0 | -8.2
C=CCNC(=S)NNC(=O)c1cc(O)ccc1O | 2.2 | -1.8 | -0.1 | 1.0 | ·
CC1(C)CC(=O)C=C(Nc2cccc(Cl)c2Cl)C1 | 2.2 | -4.1 | 0.2 | 2.5 | ·
CCN(CC(=O)NCc1ccc(F)cc1)C(=O)C(C)Oc1cccc(Cl)c1 (stereo not drawn) | -0.5 | -11.8 | -0.5 | -5.8 | ·
O=C(CSc1nc(C2CC2)nc2ccccc12)Nc1ccccc1Cl | 1.7 | 30.8* | -0.1 | -5.0 | 1.7
C=CCn1c(=O)c2ccc(C(=O)NCc3ccccc3)cc2n(Cc2cccc(Cl)c2)c1=O | -1.2 | 41.6* | -0.9 | 1.8 | 0.0
Cc1ccc(-n2nc3c(=O)n(CC(=O)NCc4ccccc4)nc(C)c3c2C)cc1 | -7.5 | 20.8* | 0.2 | 3.9 | -0.4
CCOc1cccc(-c2c(C(=O)N/N=C/c3sccc3C)nnn2-c2nonc2N)c1 | 26.9 | 5.2 | 0.7 | -6.0 | ·
COc1ccc(S(=O)(=O)N2CCN(c3nc(-c4cccnc4)nc4ccccc34)CC2)cc1 | 0.3 | 17.8* | -0.5 | -3.3 | -1.1
CCOc1ccc2nc(N(CCCN(C)C)C(=O)c3ccc4c(c3)CCCC4)sc2c1 | 3.1 | 25.8* | ? | 8.3 | 5.0
O=C(Nc1ccc(-c2nnn(CC(=O)N3CCN(C(=O)c4ccco4)CC3)n2)cc1)c1ccc(F)cc1 | 2.1 | 34.8* | -0.3 | 2.5 | 4.6
CC1(NC(=O)c2ccccc2)CCN(CCCc2ccccc2)C1=O (stereo not drawn) | 2.2 | 2.3 | -1.3 | -0.2 | ·
CC(C)(C)N1CC(OC(N)=O)C1 | -7.4 | 7.1 | -0.5 | -4.7 | ·
Cc1cc2oc(C(=O)Nc3nonc3C)c(C)c2cc1C | -6.1 | 20.0* | -3.0 | 0.8 | 2.3
O=C(NCC1OCCc2ccccc21)c1ccc(NC(=O)c2ccc(Cl)cc2Cl)cc1 (stereo not drawn) | 4.9 | 45.1* | 0.7 | -2.3 | 5.4
CC1(c2ccc(Cl)cc2)NC(=O)N(CC(=O)N2CCc3ccccc32)C1=O (stereo not drawn) | -7.2 | -6.6 | -0.1 | 3.8 | ·
COCCCn1c(SC(C)C(=O)NC2CC2)nc2ccccc2c1=O (stereo not drawn) | 4.4 | -8.9 | -0.8 | 0.4 | ·
COc1ccc(Nc2nnc(SCC(=O)/C=C3/N(C)c4ccccc4C3(C)C)s2)cc1 | -0.5 | 42.8* | -0.5 | 9.8 | 0.9
Cc1ccccc1N1CCN(C2CCCN(C(=O)c3cc[n+]([O-])cc3)C2)CC1 (stereo not drawn) | -3.0 | -5.7 | -0.6 | 1.9 | ·
Cc1ccc(CSc2nc3c(c(N(C)C)n2)CCCC3)cc1 | -0.1 | -4.1 | 1.1 | -5.0 | ·
Cc1ccc2nc(SCC(=O)Nc3ccc4sc(C)nc4c3)c(C#N)cc2c1 | 1.7 | 25.0* | 0.5 | 0.3 | -4.8
Cc1nn(Cc2ccc(Cl)cc2)c(C)c1NC(=O)Cn1nc([N+](=O)[O-])c(Cl)c1C | -9.2 | 20.2* | 0.3 | -2.4 | 8.5
O=C(Cn1nc(C(=O)O)c2ccccc2c1=O)Nc1ccccc1C(F)(F)F | -4.5 | 77.5* | 0.6 | 1.3 | 3.9
SMILES | Dyrk1A ADPGlo | dFosB act-1 | Bfl-1 A1 inh | B2AR ag | dFosB act-2
CCCc1cc(=O)oc2cc(OCC(=O)NCCc3ccc(S(N)(=O)=O)cc3)ccc12 | 4.3 | -18.4 | 0.4 | -24.9 | ·
Cc1cc(NC(=O)c2cncc(Br)c2)ccc1NC(=O)c1cc2ccccc2o1 | -3.0 | 57.6* | -1.0 | 35.1 | -0.1
O=C(Cc1ccccc1)Nc1ccc(NC(=O)c2cccc(Cl)c2)cc1 | -0.1 | -0.7 | 1.5 | 9.5 | ·
CC(=O)NCCn1c(SCC(=O)NCc2ccco2)nc2ccccc2c1=O | -9.1 | 1.1 | 0.8 | -6.8 | ·
CCn1c(COc2ccccc2)nnc1SCC(=O)NC1CC1 | 3.0 | -5.7 | 0.1 | 2.1 | ·
CC(=O)n1cc(/C=N/NC(=O)c2ccccc2O)c2ccccc21 | 13.7 | 28.7* | -5.1 | 0.3 | 3.1
CCn1cc(C(=O)NCCCOC(C)C)c(=O)c2cc(S(=O)(=O)N3CCC(C)CC3)ccc21 | -6.1 | -7.5 | -0.5 | -3.0 | ·
COc1ccccc1NC(=O)c1nnn(CC(=O)Nc2cc(C)cc(C)c2)c1N | -0.9 | 33.1* | -0.3 | -3.1 | 3.0
O=c1[nH]n(-c2ccccc2)c(=O)cc1Cl | -1.0 | 0.7 | · | -6.8 | ·
O=C(N/N=C/c1cccnc1)c1sc2ccccc2c1Cl | 0.5 | -41.1 | -0.7 | 9.2 | ·
Nc1ccccc1SC1CC(=O)N(c2ccc(Cl)c(Cl)c2)C1=O (stereo not drawn) | 2.7 | 26.5* | 0.3 | -3.0 | 1.8
O=C(CNC(=O)c1cccc(Br)c1)N/N=C/c1ccc2c(c1)OCO2 | 2.4 | 18.4* | 0.6 | 16.8 | 2.7
O=C(N/N=C/c1cccc(OC2CSC2)c1)c1ccccc1O | 2.6 | 28.9* | -0.1 | -17.9 | -0.6
CC(=O)N1N=C(c2ccco2)CC1c1ccc(Cl)o1 (stereo not drawn) | 3.2 | -3.3 | 1.8 | -7.1 | ·
CN(C)/C=N/c1nc(-c2ccc3ccccc3c2)cs1 | -3.7 | -7.0 | -5.3 | -16.8 | ·
Oc1ccc(Br)cc1-c1cc(-c2ccc(Cl)cc2)n[nH]1 | 8.3 | 27.8* | -0.4 | 4.4 | -1.2
COc1ccc(C(=O)O)cc1S(=O)(=O)Nc1ccc2cn[nH]c2c1 | · | 0.4 | -1.0 | -6.8 | ·
CCOC(=O)/C=C/C(=O)OCC(=O)Nc1ccc(C)cc1 | -2.5 | -7.5 | 0.1 | 1.4 | ·
Cc1ccc(Cn2c(CCNc3nc(-c4ccc(C)cc4)cs3)nc3cc(C(=O)NCCCO)ccc32)cc1 | -8.2 | 23.4* | -0.2 | 13.6 | 1.3
CN(CC(=O)Nc1ccc(F)c(F)c1F)C(=O)c1cc(-c2ccncc2)nc2ccccc12 | 1.1 | -2.8 | 0.8 | 14.4 | ·
COc1ccc(/C=C2\COc3ccccc3C2=O)cc1OC | -3.8 | -7.4 | 0.9 | 11.5 | ·
COc1cccc(NC(=O)CCC(=O)Nc2cc(OC)c(NC(=O)c3cccs3)cc2OC)c1 | 5.1 | -3.5 | · | -11.4 | ·
COC(=O)c1cccc(NC(=O)CSc2nnc(-c3ccco3)o2)c1 | 2.8 | 12.1 | -0.1 | 13.6 | ·
COc1ccc2c(-c3ccc(S(N)(=O)=O)cc3)c(-c3ccc(S(C)(=O)=O)cc3)sc2c1 | -0.8 | -7.3 | · | 12.6 | ·
O=C(CC1S/C(=N/N=C/c2cccs2)NC1=O)Nc1ccccc1F (stereo not drawn) | -0.3 | 31.5* | 0.2 | 3.3 | 2.4
